Measured values reported in PubChem BioAssay (Tox21).
Records with an inconclusive call do not appear. Calls of active or inactive are those of the source. Calls follow the shape of the dose curve; as a rule, active = well fitted cell-killing curve with a large enough effect in the repeat runs; inconclusive = weak or mixed curves, or effect the other way; inactive = flat fitted curve, though single readings scatter.

Experiment: qHTS assay to identify small molecule agonists of the TGF-beta/Smad signaling pathway - cell viability counter screen (AID 1346829); also: top concentration of the series differs between compounds; nearly all actives have a fitted effect of over 45% in size
Details: SBE-bla HEK293T viability, CellTiter-Glo luminescence, 5 h; series mostly up to 76.8 µM
Source text: National Center for Advancing Translational Sciences [NCATS]
NIH Chemical Genomics Center [NCGC]
U.S. Environmental Protection Agency [EPA]
National Institutes of Environmental Health Sciences [NIEHS]
National Toxicology Program [NTP]
U.S. Food and Drug Administration [FDA]
Transforming growth factor beta (TGF-beta) superfamily consists of a large number of structurally related dimeric proteins that act as hormones or local mediators in regulating a wide range of biological functions. This superfamily includes TGF-betas themselves, the bone morphogenetic proteins (BMPs) and the activins. These ligands induce oligomerization of serine/threonine receptor kinases and phosphorylate the cytoplasmic signaling molecules of Smad protein family. CellSensor SBE-bla HEK 293T cell line (Life Technologies, Carlsbad, CA), responsive to TGF-beta was used to screen Tox21 10K compound library for identification of agonists/antagonists of the Smad signaling pathway. This cell line contains a beta-lactamase reporter gene under control of the Smad binding element (SBE) stably integrated into HEK 293T cells. Also cytotoxicity of the compounds was tested in parallel by measuring the cell viability using CellTiter-Glo assay system in the same wells.
Tox21 Assay Protocol Summary:
SBE-bla HEK 293T cells were dispensed at 4,000/well in 6 uL of assay medium into black wall/clear-bottom 1536-well plates using a Multidrop Combi (ThermoFisher Scientific, Waltham, MA) dispenser. After the assay plates were incubated at 37 C and 5% CO2 for an overnight, 23 nL of compounds dissolved in DMSO, positive controls or DMSO only was transferred to the assay plate by a Pintool station (Kalypsys, San Diego, CA). The assay plates were incubated at 37 C and 5% CO2 for 5 hr. One uL of LiveBLAzer B/G FRET substrate (Life Technologies) was added using a Flying Reagent Dispenser (FRD, Aurora Discovery, San Diego, CA) and the plates were incubated at room temperature for 2 hr. Fluorescence intensity (405 nm excitation, 460 nm and 530 nm emissions) was measured using an Envision plate reader (PerkinElmer, Shelton, CT). For cytotoxicity read, 4 uL of CellTiter-Glo reagent (Promega Corporation, Madison, WI) was added to each well of the assay plates using FRD. After 30min incubation at room temperature, the luminescence intensity was measured using ViewLux plate reader (PerkinElmer).
With `COCc1c(C(C)C)nc(C(C)C)c(/C=C/[C@@H](O)C[C@@H](O)CC(=O)O)c1-c1ccc(F)cc1` the outcome was “inactive”. With `O=C(O)c1ccc(CO)o1` the outcome was “inactive”. With `CCCCC(=O)O[C@]1(C(=O)CO)[C@@H](C)C[C@H]2[C@@H]3CCC4=CC(=O)C=C[C@]4(C)[C@@]3(F)[C@@H](O)C[C@@]21C` the outcome was “inactive”. For `CCCCC(=O)O[C@]1(C(=O)CO)CC[C@H]2[C@@H]3CCC4=CC(=O)CC[C@]4(C)[C@H]3[C@@H](O)C[C@@]21C`, the outcome was “inactive”. For `CCCCC(CC)COC(=O)COc1ccc(Cl)cc1C` (stereo not given), the outcome was “inactive”. With `CCC(Cc1ccccc1)(C(=O)c1ccc(N2CCOCC2)cc1)N(C)C` (stereo not given) the outcome was “inactive”. In the case of `CC1CC(=O)NN=C1c1ccc(NCC(C)(C)NCC(O)COc2cc(Cl)ccc2C#N)cc1` (stereo not given), the outcome is reported as “inactive”. With `O=Cc1c(Cl)cccc1Cl` the outcome was “inactive”. In the case of `O=C(N/N=C/c1ccc([N+](=O)[O-])o1)c1ccc(O)cc1`, the outcome is reported as “inactive”. With `CC[C@H](NC(=O)c1cc(F)ccc1NS(=O)(=O)c1cccc2cccnc12)c1ccccc1` the outcome was “inactive”. With `O=C(CCCCCCC(=O)Nc1ccccc1)NO` the outcome was “inactive”. For `COC(=O)CC(=O)C(C)(C)C`, the outcome was “inactive”. For `CCN(CC)CCNC(=O)c1ccc(NC(C)=O)cc1`, the outcome was “inactive”. With `CCOC(=O)/C=C/C(=O)O` the outcome was “inactive”. For `CC(=O)Oc1ccc2c(c1)CC[C@@H]1[C@@H]2CC[C@]2(C)[C@@H](O)CC[C@@H]12`, the outcome was “inactive”. For `CO[C@@]12[C@H](COC(N)=O)C3=C(C(=O)C(C)=C(N)C3=O)N1C[C@@H]1N[C@@H]12`, the outcome was “inactive”. With `CN1C(=O)CC(C)(c2ccccc2)C1=O` (stereo not given) the outcome was “inactive”. With `COCCOC` the outcome was “inactive”. With `CCC(=O)Oc1ccc(/C(CC)=C(\CC)c2ccc(OC(=O)CC)cc2)cc1` the outcome was “inactive”. In the case of `CCCCOC(=O)CCS`, the outcome is reported as “inactive”. For `CO[C@H]1O[C@H](CO)[C@@H](O)[C@H](O)[C@H]1O`, the outcome was “inactive”. For `CC1(C)C(=O)N(Br)C(=O)N1Cl`, the outcome was “inactive”. In the case of `COCC(O)CO` (stereo not given), the outcome is reported as “inactive”. In the case of `CCC1(C)CC(=O)NC1=O` (stereo not given), the outcome is reported as “inactive”. For `O=C(Nc1ccccc1)Nc1ccccc1`, the outcome was “inactive”. In the case of `O=C(c1ccc(O)cc1)c1ccc(Cl)cc1`, the outcome is reported as “inactive”. In the case of `O=C(CCCCCCCCC#CI)Oc1ccccc1`, the outcome is reported as “inactive”. For `C(=C\c1ccccc1)/CN1CCN(C(c2ccccc2)c2ccccc2)CC1`, the outcome was “inactive”. In the case of `CC#N`, the outcome is reported as “inactive”. For `CC1=CC(O)CC(C)(C)C1` (stereo not given), the outcome was “inactive”. With `C=CC(C)=CCC=C(C)C` the outcome was “inactive”. In the case of `COC(=O)Nc1nc2ccc(C(=O)c3cccs3)cc2[nH]1`, the outcome is reported as “inactive”. With `CC(CCO)CCc1ccccc1` (stereo not given) the outcome was “inactive”. In the case of `COc1ccc(CCC(=O)c2c(O)cc(O[C@@H]3O[C@H](CO)[C@@H](O)[C@H](O)[C@H]3O[C@@H]3O[C@@H](C)[C@H](O)[C@@H](O)[C@H]3O)cc2O)cc1O`, the outcome is reported as “inactive”. With `CC(C)OCC1CO1` (stereo not given) the outcome was “inactive”. For `CCc1c2c(nc3ccc(OC(=O)N4CCC(N5CCCCC5)CC4)cc13)-c1cc3c(c(=O)n1C2)COC(=O)[C@]3(O)CC`, the outcome was “inactive”. With `CCOC(=O)c1ccccc1OC` the outcome was “inactive”. With `COC(OC)(C(=O)c1ccccc1)c1ccccc1` the outcome was “inactive”. In the case of `O=[N+]([O-])c1cccc(S(=O)(=O)NCCNS(=O)(=O)c2cccc([N+](=O)[O-])c2)c1`, the outcome is reported as “inactive”. In the case of `CCN(Cc1cccc(S(=O)(=O)O)c1)c1ccc(C(=C2C=CC(=[N+](CC)Cc3cccc(S(=O)(=O)[O-])c3)C=C2)c2ccccc2)cc1`, the outcome is reported as “inactive”.
